Laboratory results: paper PMC10338342

Assays:
Protein max = Protein max (UniProt P61244); assay: cross-link between two proteins; cross-linking mass spectrometry; other
Histone H3.1 = Histone H3.1 (UniProt P68431); assay: cross-link between two proteins; cross-linking mass spectrometry
Histone H4 = Histone H4 (UniProt P62805); assay: as above
Histone H2B type 1-J = Histone H2B type 1-J (UniProt P06899); assay: as above

Protein max, sequence (P61244 whole entry): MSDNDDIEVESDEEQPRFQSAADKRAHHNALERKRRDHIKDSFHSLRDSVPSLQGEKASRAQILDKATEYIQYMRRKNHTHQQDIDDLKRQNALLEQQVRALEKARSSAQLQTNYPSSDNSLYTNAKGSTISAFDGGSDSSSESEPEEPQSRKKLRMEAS
Myc proto-oncogene protein, P01106, sequence (P01106 whole entry): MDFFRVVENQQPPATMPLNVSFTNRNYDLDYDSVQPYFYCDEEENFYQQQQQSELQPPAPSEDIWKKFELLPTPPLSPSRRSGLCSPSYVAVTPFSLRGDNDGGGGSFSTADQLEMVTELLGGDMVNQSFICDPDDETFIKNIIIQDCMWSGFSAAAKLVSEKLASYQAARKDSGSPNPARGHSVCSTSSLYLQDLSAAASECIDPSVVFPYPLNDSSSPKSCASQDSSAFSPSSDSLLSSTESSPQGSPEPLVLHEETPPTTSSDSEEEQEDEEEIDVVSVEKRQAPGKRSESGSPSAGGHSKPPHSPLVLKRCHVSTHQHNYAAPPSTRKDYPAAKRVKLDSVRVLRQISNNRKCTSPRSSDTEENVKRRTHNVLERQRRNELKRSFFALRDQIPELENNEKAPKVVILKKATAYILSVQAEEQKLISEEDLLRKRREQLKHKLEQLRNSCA

Substance	listed as a hit (Protein max)	listed as a hit (Histone H3.1)	listed as a hit (Histone H4)	listed as a hit (Histone H2B type 1-J)
Myc proto-oncogene protein, P01106	yes	–	–	–
Histone H2B type 1-J, P06899	–	yes	yes	–
Histone H2A type 1-B/E, P04908	–	yes	yes	yes
